Source: PubChem BioAssay AID1159580 (chemical genetic matrix, 2015)
In all, about 5,500 compounds went through this assay and about 2,000 (36%) were called active. Another 18% or so got no clear call; they are omitted. No stated cut-off is given here; in the data, active means normalized growth mostly below about 0.91 (no sharp cut-off); inconclusive means no clear call, values can overlap the other calls; inactive means mostly above about 0.92. Some of the results follow.

Assay: chemical genetic growth profiling, strain panel (AID 1159580);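 further: tested at 20 µM; growth read once vehicle control cultures reached saturation at 30 °C; 1 = growth at the plate median or of vehicle wells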
Conditions: growth OD
[1] = S. cerevisiae deletion strains, locus YAL013W, strain DEP1, stronger effect = lower value
[2] = S. cerevisiae deletion strains, locus YDR150W, strain NUM1, stronger effect = lower value
[3] = S. cerevisiae deletion strains, locus YJL095W, strain BCK1, stronger effect = lower value
[4] = S. cerevisiae deletion strains, locus YMR307W, strain GAS1, stronger effect = lower value
[5] = S. cerevisiae deletion strains, locus YPL241C, strain CIN2, stronger effect = lower value
[6] = S. cerevisiae deletion strains, locus YAL040C, strain CLN3, stronger effect = lower value
[7] = S. cerevisiae deletion strains, locus YDR363W, strain ESC2, stronger effect = lower value
[8] = S. cerevisiae deletion strains, locus YER002W, strain NOP16, stronger effect = lower value
[9] = S. cerevisiae deletion strains, locus YNL175C, strain NOP13, stronger effect = lower value
[10] = S. cerevisiae deletion strains, locus YNL197C, strain WHI3, stronger effect = lower value
[11] = S. cerevisiae deletion strains, locus YNL224C, strain SQS1, stronger effect = lower value
[12] = S. cerevisiae deletion strains, locus YOR083W, strain WHI5 (second series), stronger effect = lower value

Measured: normalized growth

CC1(C)C(=O)[C@@H]2O[C@@H]2[C@@]2(C)C1CC(=O)[C@]1(C)C2CC[C@@]2(C)[C@H](c3ccoc3)OC(=O)[C@H]3O[C@]321 (some centres undefined)
inactive: [1] 0.99 | S. cerevisiae deletion strains, locus YBR021W, strain FUR4, stronger effect = lower value 1.04 | S. cerevisiae deletion strains, locus YBR229C, strain ROT2, stronger effect = lower value 0.984 | S. cerevisiae deletion strains, locus YCL029C, strain bik1, stronger effect = lower value 0.976 | S. cerevisiae deletion strains, locus YDL035C, strain GPR1, stronger effect = lower value 0.992 | S. cerevisiae deletion strains, locus YDL074C, strain BRE1, stronger effect = lower value 0.955 | S. cerevisiae deletion strains, locus YDL101C, strain DUN1, stronger effect = lower value 0.978 | S. cerevisiae deletion strains, locus YDL134C, strain PPH21, stronger effect = lower value 0.967 | S. cerevisiae deletion strains, locus YDL185W, strain tfp1, stronger effect = lower value 0.951 | S. cerevisiae deletion strains, locus YDL192W, strain arf1, stronger effect = lower value 0.979 | S. cerevisiae deletion strains, locus YDR101C, strain arx1, stronger effect = lower value 0.985 | [2] 0.991 | S. cerevisiae deletion strains, locus YDR162C, strain NBP2, stronger effect = lower value 0.943 | S. cerevisiae deletion strains, locus YDR318W, strain mcm21, stronger effect = lower value 0.984 | S. cerevisiae deletion strains, locus YDR388W, stronger effect = lower value 0.985 | S. cerevisiae deletion strains, locus YDR502C, strain sam2, stronger effect = lower value 0.969 | S. cerevisiae deletion strains, locus YEL061C, strain CIN8, stronger effect = lower value 0.994 | S. cerevisiae deletion strains, locus YER110C, stronger effect = lower value 0.98 | S. cerevisiae deletion strains, locus YER155C, strain BEM2, stronger effect = lower value 0.994 | S. cerevisiae deletion strains, locus YER167W, strain BCK2, stronger effect = lower value 0.991 | S. cerevisiae deletion strains, locus YGL078C, strain dbp3, stronger effect = lower value 0.966 | S. cerevisiae deletion strains, locus YGL086W, strain mad1, stronger effect = lower value 0.995 | S. cerevisiae deletion strains, locus YGL248W, strain PDE1, stronger effect = lower value 0.949 | S. cerevisiae deletion strains, locus YGR135W, strain pre9, stronger effect = lower value 0.968 | S. cerevisiae deletion strains, locus YGR252W, strain gcn5, stronger effect = lower value 0.962 | S. cerevisiae deletion strains, locus YHR079C, strain IRE1 (second series), stronger effect = lower value 0.987 | S. cerevisiae deletion strains, locus YHR094C, strain hxt1, stronger effect = lower value 0.981 | S. cerevisiae deletion strains, locus YHR129C, strain ARP1, stronger effect = lower value 0.988 | S. cerevisiae deletion strains, locus YHR200W, strain rpn10, stronger effect = lower value 0.988 | S. cerevisiae deletion strains, locus YIL066C, strain RNR3, stronger effect = lower value 0.987 | S. cerevisiae deletion strains, locus YIL073C, strain SPO22, stronger effect = lower value 0.96 | S. cerevisiae deletion strains, locus YIL125W, strain kgd1, stronger effect = lower value 0.943 | S. cerevisiae deletion strains, locus YIR030C, strain dcg1, stronger effect = lower value 0.975 | [3] 0.946 | S. cerevisiae deletion strains, locus YJL134W, strain LCB3, stronger effect = lower value 0.988 | S. cerevisiae deletion strains, locus YJL168C, strain set2, stronger effect = lower value 0.989 | S. cerevisiae deletion strains, locus YJL187C, strain SWE1 (second series), stronger effect = lower value 0.977 | S. cerevisiae deletion strains, locus YJR043C, strain POL32, stronger effect = lower value 0.991 | S. cerevisiae deletion strains, locus YKL009W, strain mrt4, stronger effect = lower value 0.971 | S. cerevisiae deletion strains, locus YKL068W, stronger effect = lower value 0.973 | S. cerevisiae deletion strains, locus YKL085W, strain MDH1 (second series), stronger effect = lower value 0.981 | S. cerevisiae deletion strains, locus YKL085W, strain MDH1, stronger effect = lower value 0.981 | S. cerevisiae deletion strains, locus YKR001C, strain vps1, stronger effect = lower value 0.957 | S. cerevisiae deletion strains, locus YLR039C, strain RIC1, stronger effect = lower value 0.951 | S. cerevisiae deletion strains, locus YLR058C, strain SHM2, stronger effect = lower value 0.988 | S. cerevisiae deletion strains, locus YLR102C, strain apc9, stronger effect = lower value 0.975 | S. cerevisiae deletion strains, locus YLR262C, strain YPT6, stronger effect = lower value 0.912 | S. cerevisiae deletion strains, locus YLR268W, strain sec22, stronger effect = lower value 0.997 | S. cerevisiae deletion strains, locus YLR330W, strain CHS5, stronger effect = lower value 0.99 | S. cerevisiae deletion strains, locus YLR342W, strain FKS1 (second series), stronger effect = lower value 1.03 | S. cerevisiae deletion strains, locus YLR371W, strain rom2, stronger effect = lower value 0.962 | S. cerevisiae deletion strains, locus YLR418C, strain cdc73, stronger effect = lower value 0.904 | S. cerevisiae deletion strains, locus YML016C, strain PPZ1, stronger effect = lower value 0.984 | S. cerevisiae deletion strains, locus YML032C, strain rad52, stronger effect = lower value 0.992 | S. cerevisiae deletion strains, locus YML124C, strain tub3, stronger effect = lower value 0.97 | S. cerevisiae deletion strains, locus YMR078C, strain ctf18, stronger effect = lower value 0.955 | S. cerevisiae deletion strains, locus YMR223W, strain ubp8, stronger effect = lower value 0.973 | [4] 1.05 | S. cerevisiae deletion strains, locus YNL067W, strain RPL9B, stronger effect = lower value 0.957 | S. cerevisiae deletion strains, locus YNL233W, strain BNI4, stronger effect = lower value 0.964 | S. cerevisiae deletion strains, locus YNL250W, strain rad50, stronger effect = lower value 0.96 | S. cerevisiae deletion strains, locus YNL271C, strain bni1, stronger effect = lower value 0.973 | S. cerevisiae deletion strains, locus YNL298W, strain CLA4, stronger effect = lower value 0.967 | S. cerevisiae deletion strains, locus YNL307C, strain MCK1, stronger effect = lower value 0.982 | S. cerevisiae deletion strains, locus YNR052C, strain pop2, stronger effect = lower value 0.977 | S. cerevisiae deletion strains, locus YOL006C, strain TOP1, stronger effect = lower value 0.895 | S. cerevisiae deletion strains, locus YOL012C, strain htz1 0.769 | S. cerevisiae deletion strains, locus YOL147C, strain pex11, stronger effect = lower value 0.988 | S. cerevisiae deletion strains, locus YOR061W, strain CKA2, stronger effect = lower value 0.977 | S. cerevisiae deletion strains, locus YOR069W, strain VPS5, stronger effect = lower value 0.985 | S. cerevisiae deletion strains, locus YOR136W, strain idh2, stronger effect = lower value 0.995 | S. cerevisiae deletion strains, locus YOR144C, strain elg1, stronger effect = lower value 0.983 | S. cerevisiae deletion strains, locus YOR184W, strain ser1, stronger effect = lower value 0.982 | S. cerevisiae deletion strains, locus YOR316C, strain cot1, stronger effect = lower value 0.973 | [5] 0.977 | S. cerevisiae deletion strains, locus YPR119W, strain clb2, stronger effect = lower value 0.986 | S. cerevisiae deletion strains, locus YPR141C, strain kar3, stronger effect = lower value 0.964 | S. cerevisiae deletion strains, locus YPR163C, strain tif3, stronger effect = lower value 0.995 | S. cerevisiae deletion strains, locus YPR167C, strain met16, stronger effect = lower value 0.985 | S. cerevisiae deletion strains, strain wtn01, stronger effect = lower value 0.978 | S. cerevisiae strains, strain wild type, stronger effect = lower value 1.01

Cc1nc(N=Nc2ccc(S(=O)(=O)O)cc2S(=O)(=O)O)c(COP(=O)(O)O)c(C=O)c1O
inactive: [6] 1 | S. cerevisiae deletion strains, locus YCL061C, strain MRC1 (second series), stronger effect = lower value 1 | [2] 1.01 | [7] 1.01 | [8] 0.993 | S. cerevisiae deletion strains, locus YGR229C, strain SMI1, stronger effect = lower value 1.02 | [4] 0.998 | S. cerevisiae deletion strains, locus YNL128W, strain TEP1, stronger effect = lower value 1.02 | [9] 1 | [10] 1.01 | [11] 1.01 | [12] 1.01 | S. cerevisiae deletion strains, locus YPL055C, strain LGE1, stronger effect = lower value 1 | [5] 0.997

CC(C)C1C2CCC(C2)C1N (centres undefined)
inactive: [1] 1.01 | [6] 0.976 | [2] 0.985 | [7] 1.02 | [8] 1 | S. cerevisiae deletion strains, locus YGR078C, strain PAC10, stronger effect = lower value 1.02 | S. cerevisiae deletion strains, locus YNL153C, strain GIM3, stronger effect = lower value 1.03 | [9] 1.02 | [10] 1 | [11] 1.03 | [12] 1.01

O1[As]2O[As]3O[As]1O[As](O2)O3
inactive: S. cerevisiae deletion strains, locus YHR030C, strain SLT2, stronger effect = lower value 0.959 | S. cerevisiae deletion strains, locus YHR079C, strain IRE1, stronger effect = lower value 0.974 | [3] 0.983 | S. cerevisiae deletion strains, locus YJR066W, strain TOR1, stronger effect = lower value 0.961 | S. cerevisiae deletion strains, locus YLR113W, strain HOG1, stronger effect = lower value 1.05 | S. cerevisiae deletion strains, locus YNL183C, strain NPR1, stronger effect = lower value 0.927 | S. cerevisiae deletion strains, locus YOR231W, strain MKK1, stronger effect = lower value 0.973 | S. cerevisiae deletion strains, locus YPL256C, strain CLN2, stronger effect = lower value 0.98
